In the supplement of paper PMC9135407:
Structures can show the parent of a compound that is named as a salt. Hit rate of the full screen: of about 5,800 compounds, about 620 (11%) showed activity. Only a selection was taken, and actives are over-represented in it overall. Values without a mark were called inactive.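 How the source made its calls: active = score above a cut-off or among the top three wells of a plate; in these data no inactive exceeds 0.85.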

Tested on: primary human hepatic stellate cells (donor 1)
Experiment: scaled lipid accumulation score (0 = DMSO-like, 1 = nortriptyline-like); higher = stronger HSC inactivation (lipid re-accumulation), active = hit call of the paper
Conditions: 48 h
[1] = library stock concentration: 3.33 mM
[2] = library stock concentration: 10 mM
[3] = library stock concentration: 80 uM
[4] = library stock concentration: 400 uM
[5] = library stock concentration: 1 mM
[6] = library stock concentration: 2 mM

CC(=O)Nc1ccc(C(=O)Nc2ccccc2N)cc1 [CI994 (Tacedinaline)]
scaled lipid accumulation score [1]: ≤ 0
scaled lipid accumulation score [2]: 0.161

Nc1ccccc1NC(=O)c1ccc(CNc2nccc(-c3cccnc3)n2)cc1 [Mocetinostat (MGCD0103)]
scaled lipid accumulation score [2]: 0.769

Nc1ccccc1NC(=O)c1ccc(CNC(=O)OCc2cccnc2)cc1
scaled lipid accumulation score [3]: ≤ 0
scaled lipid accumulation score [4]: ≤ 0
scaled lipid accumulation score [5]: 0.014
scaled lipid accumulation score [6]: ≤ 0
scaled lipid accumulation score [2]: 0.628

Nc1ccccc1NC(=O)c1ccc(CNc2nccc(-c3cccnc3)n2)cc1 [Mocetinostat]
scaled lipid accumulation score [6]: 0.728 (active)
scaled lipid accumulation score [2]: 0.648 (active)

COC(=O)C(N)Cc1ccc(Cl)cc1 (racemic) [DL-p-Chlorophenylalanine methyl ester hydrochloride]
scaled lipid accumulation score [2]: ≤ 0

CCCCCCCC/C=C\CCCCCCCC(=O)OC[C@@H](O)COP(=O)(O)O [1-Oleoyl Lysophosphatidic Acid]
scaled lipid accumulation score [5]: ≤ 0

CCCCCCCC/C=C\CCCCCCCC(=O)OC[C@@H](O)COP(=O)(O)O [1-Oleoyl Lysophosphatidic Acid (sodium salt)]
scaled lipid accumulation score [5]: ≤ 0

CCCCCCCCCCOc1ccc(OCC(=O)Cn2cc(C(=O)OC)c3cc(C(=O)O)ccc32)cc1
scaled lipid accumulation score [5]: ≤ 0

CCCCCCC(Sc1nc(Cl)cc(NCc2ccc(-c3ccccc3)cc2)n1)C(=O)O (centres undefined)
scaled lipid accumulation score [5]: ≤ 0

CCCCCC(=O)CCC1C(=O)C=CC1C/C=C\CCCC(=O)O (centres undefined) [13,14-dihydro-15-keto Prostaglandin J2]
scaled lipid accumulation score [5]: ≤ 0

CCCCC[C@H](O)/C=C/[C@H]1OC(O)C[C@H](O)[C@@H]1C/C=C\CCCC(=O)O (some centres undefined) [Thromboxane B2]
scaled lipid accumulation score [5]: ≤ 0

CC(C)CCN1C(=O)N(CCN(C)C)C(=O)C12CCN(Cc1cn(C)c3ccccc13)CC2
scaled lipid accumulation score [2]: 0.692 (active)

C[C@@H]1[C@H](O)[C@@H](C)/C=C/C=C/C=C/C=C/C=C/C=C/C=C/[C@H](O[C@@H]2O[C@H](C)[C@@H](O)[C@H](N)[C@@H]2O)C[C@@H]2O[C@](O)(C[C@@H](O)C[C@@H](O)[C@H](O)CC[C@@H](O)C[C@@H](O)CC(=O)O[C@H]1C)C[C@H](O)[C@H]2C(=O)O [Amphotericin b]
scaled lipid accumulation score [2]: ≤ 0

C[C@@H]1[C@H](O)[C@@H](C)/C=C/C=C/C=C/C=C/C=C/C=C/C=C/[C@H](O[C@@H]2O[C@H](C)[C@@H](O)[C@H](N)[C@@H]2O)C[C@@H]2O[C@](O)(C[C@@H](O)C[C@@H](O)[C@H](O)CC[C@@H](O)C[C@@H](O)CC(=O)O[C@H]1C)C[C@H](O)[C@H]2C(=O)O [Amphotericin B]
scaled lipid accumulation score: 0.003
scaled lipid accumulation score [1]: 0.002
scaled lipid accumulation score [2]: ≤ 0

S=C(Nc1ccccc1)Nc1nccs1 [1-Phenyl-3-(2-thiazolyl)-2-thiourea]
scaled lipid accumulation score [2]: ≤ -0.055

COc1cccc(Nc2c(C(N)=O)cnc3c(C)cc(S(=O)(=O)c4cccc(C(=O)N(C)C)c4)cc23)c1
scaled lipid accumulation score [1]: ≤ 0
scaled lipid accumulation score [2]: ≤ 0

CCCCCC(O)C=CC1C(O)CC(=O)C1CCCCCCC(=O)O [15(R)-Prostaglandin E1]
scaled lipid accumulation score [5]: ≤ 0

CCCCCC(O)C=CC1C(O)CC(=O)C1CCCCCCC(=O)O (centres undefined) [8-iso Prostaglandin E1]
scaled lipid accumulation score [5]: ≤ 0

COc1cc(C)c(Sc2cnc(NC(=O)c3ccc(CNC(C)C(C)(C)C)cc3)s2)cc1C(=O)N1CCN(C(C)=O)CC1 (centres undefined)
scaled lipid accumulation score [3]: ≤ -0.009
scaled lipid accumulation score [4]: ≤ -0.009
scaled lipid accumulation score [6]: 0.095
scaled lipid accumulation score [2]: 0.769

COc1cc(C)c(Sc2cnc(NC(=O)c3ccc(CNC(C)C(C)C)cc3)s2)cc1C(=O)N1CCN(C(C)=O)CC1 (centres undefined) [listing 1 of 2 here]
scaled lipid accumulation score [2]: 0.891 (active)

COc1cc(C)c(Sc2cnc(NC(=O)c3ccc(CNC(C)C(C)C)cc3)s2)cc1C(=O)N1CCN(C(C)=O)CC1 (centres undefined) [listing 2 of 2 here]
scaled lipid accumulation score [3]: 0.006
scaled lipid accumulation score [4]: ≤ 0
scaled lipid accumulation score [6]: 0.398

CC(C(O)c1ccc(O)cc1)N1CCC(Cc2ccccc2)CC1.CC(C(O)c1ccc(O)cc1)N1CCC(Cc2ccccc2)CC1.O=C(O)C(O)C(O)C(=O)O (centres undefined) [Ifenprodil tartrate]
scaled lipid accumulation score [2]: 1.11 (active)

CC(C(O)c1ccc(O)cc1)N1CCC(Cc2ccccc2)CC1 (centres undefined) [Ifenprodil tartrate]
scaled lipid accumulation score: 0.252

C[C@@H](CN1CCC(Cc2ccccc2)CC1)[C@@H](O)c1ccc(O)cc1 [Ro 25-6981 hydrochloride]
scaled lipid accumulation score [2]: ≤ 0

CC(C(O)c1ccc(O)cc1)N1CCC(Cc2ccccc2)CC1 (centres undefined) [Ifenprodil Tartrate]
scaled lipid accumulation score [1]: ≤ 0
scaled lipid accumulation score [2]: 0.077

CC(C(O)c1ccc(O)cc1)N1CCC(Cc2ccccc2)CC1 (centres undefined) [Ifenprodil hemitartrate]
scaled lipid accumulation score [2]: 0.45

C[C@@H](CN1CCC(Cc2ccccc2)CC1)[C@@H](O)c1ccc(O)cc1 [Ro 25-6981 maleate]
scaled lipid accumulation score [2]: 0.284

CC(C(O)c1ccc(O)cc1)N1CCC(Cc2ccccc2)CC1 (centres undefined) [Ifenprodil]
scaled lipid accumulation score (library stock concentration: 6.1 mM): 0.223
scaled lipid accumulation score (library stock concentration: 9.6 mM): 0.096
